Bioassay records deposited in PubChem by National Center for Advancing Translational Sciences (NCATS).
Hits are enriched below; roughly 8% of the tested compounds scored in any of these assays.
Marburg entry inh = qHTS for inhibitors of binding or entry into cells for Marburg Virus; Marburg virus pseudotyped entry inhibition, cell reporter; Potency, µM (doses to about 37.8 µM), usual class: inhibitors; actives 1.8% (n = 300,000); calls by dose curve; tested in HEK293 cells
FMDV inh = High Throughput Screening for Foot and Mouth Disease Virus Antivirals. FMDV antiviral cell-based qHTS. Potency, µM (series often up to 57.9 µM), most hits filed as inhibitors. actives 1.2% (n = 410,000). AID 1159524, 2015; calls by dose curve; tested in HEK293T cells; also: read-out not given here; nearly all actives have a fitted effect of over 45% in size
SARS PLpro yeast = qHTS of Yeast-based Assay for SARS-CoV PLP; S. cerevisiae expressing SARS-CoV PLpro, growth rescue; Potency, µM (highest dose often 32.9 µM), actives largely listed as activators; actives 0.19% (n = 330,000); AID 485353, 2010; calls by dose curve; also: nearly all actives have a fitted effect of over 55% in size
HCMV inh = qHTS Assay for inhibitors of the human cytomegalovirus (HCMV); HFF cells, HCMV-luciferase reporter, 72 h; hits give low values; activity change, negative = inhibition, % at 57.5 µM; actives 4.5% (n = 410,000); in the data active = activity change below about -60%; inconclusive = no clear call, values can overlap the other calls; inactive = above about -39%
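Steps: HFFs plated, 16 h 37C; compounds added; HCMV-luciferase added to MOI 1 PFU/cell; 72 h 37C; OneGlo reagent, 5 min room temperature; luminescence read, normalized to controls.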
HCV inhibitor = qHTS Assay for Inhibitors of Hepatitis C Virus (HCV) | Potency, µM (series often up to 41.8 µM), usual class: inhibitors | actives 3.4% (n = 340,000) | Huh7.5.1 HCVcc-Cre infection, luciferase reporter, 44 h; active = well fitted inhibition curve with a large enough effect; inconclusive = small, poorly fitted or top-dose-only effect, or another doubt; inactive = no such curve, though single readings can be large or run the other way
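HCVcc-Cre virus at an moi near 0.5 was added right after compound to cells cultured 4 h from seeding (1,000 cells/well). Luciferase activity was determined 44 h later, 15 min after substrate addition at RT.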
Lassa entry inh = qHTS for Inhibitors of binding or entry into cells for Lassa Virus. Lassa virus pseudotype entry inhibition, cell reporter. actives 1.2% (n = 300,000). AID 540256, 2011. Potency, µM (titrated, usually from 37.9 µM), actives largely listed as inhibitors; calls by dose curve; tested in HEK293 cells; also: nearly all actives have a fitted effect of over 50% in size
Hits are given with their value.

How did Cc1cccc(-n2ncc3c(N4CCOCC4)ncnc32)c1 do in these assays?
Marburg entry inh: 3.66µM; FMDV inh: inactive; SARS PLpro yeast: inactive; HCMV inh: inactive; HCV inhibitor: inactive; Lassa entry inh: 1.64µM

How did Cc1noc(C)c1C(=O)N1CCC2(CCCN(C(=O)Nc3ccccc3)C2)CC1 do in these assays?
FMDV inh: inactive

What do the screens show for `O=[N+]([O-])c1ccc(C[n+]2cc(-c3ccc(Cl)c(Cl)c3)n3c2CCCCC3)cc1`?
FMDV inh: inactive; SARS PLpro yeast: inactive; HCMV inh: inactive; HCV inhibitor: inactive

How did CCN(CC)C(=O)N1CCC2CCCCC2C1CN1C(=O)C2=C(CCCC2)C1=O (centres undefined) do in these assays?
Marburg entry inh: inactive

Results for COc1ccc(-c2nc(-c3ccccc3)c(-c3ccc(F)cc3)[nH]2)c(OC)c1C ?
Marburg entry inh: inactive; FMDV inh: inactive; HCMV inh: inactive; Lassa entry inh: inactive

How did Cc1ccc(N/C=C(\C#N)c2ccc(OCCCF)cc2)cc1 do in these assays?
Marburg entry inh: inactive; FMDV inh: inactive; SARS PLpro yeast: inactive; HCMV inh: inactive; HCV inhibitor: inconclusive; Lassa entry inh: inactive

What do the screens show for `CC(=O)CCC(=O)NC1CCCc2c1cnn2-c1ccc(C(C)(C)C)cc1` (centres undefined)?
FMDV inh: inconclusive; SARS PLpro yeast: inactive; HCMV inh: inconclusive; HCV inhibitor: inconclusive

How did COc1cccc(CN2C(=O)COCc3cc(-c4cccc(CO)c4)ccc32)c1 do in these assays?
HCMV inh: inactive

How did Cc1ccc(NS(=O)(=O)c2ccccc2)c(NS(=O)(=O)c2ccccc2)c1 do in these assays?
Marburg entry inh: inactive; FMDV inh: inactive; HCMV inh: inactive; HCV inhibitor: inactive; Lassa entry inh: inactive

How did CC(C)c1ccc(OCCCCN2CCCCC2)cc1 do in these assays?
Marburg entry inh: 11µM; FMDV inh: inactive; SARS PLpro yeast: inactive; HCMV inh: inactive; HCV inhibitor: inconclusive; Lassa entry inh: inactive

How did CCOC(=O)c1cnc2c(OC)cccc2c1Nc1cccc(O)c1 do in these assays?
Marburg entry inh: inactive; FMDV inh: 25.1µM; HCMV inh: inconclusive; Lassa entry inh: inactive

What do the screens show for `COc1cccc2cc(C(C)N(CCCN3CCOCC3)C(=S)Nc3cccc(C)c3)oc12` (centres undefined)?
Marburg entry inh: 10µM; FMDV inh: inactive; SARS PLpro yeast: inactive; HCMV inh: inactive; HCV inhibitor: inactive; Lassa entry inh: inconclusive

What do the screens show for `CCOc1ccc(NC(=O)c2ccccn2)cc1`?
Marburg entry inh: 0.32µM; FMDV inh: 3.2µM; SARS PLpro yeast: inactive; HCMV inh: inconclusive; HCV inhibitor: inactive; Lassa entry inh: 0.28µM

How did O=C(C1CC1)N1CCc2cc(Br)cc(S(=O)(=O)NC3CCCCC3)c21 do in these assays?
Marburg entry inh: inconclusive; FMDV inh: inactive; SARS PLpro yeast: inactive; HCMV inh: inactive; HCV inhibitor: 7.08µM; Lassa entry inh: inconclusive

How did CCCCC(=O)/C=C/n1c(=S)oc2ccccc21 do in these assays?
Marburg entry inh: 18µM; FMDV inh: inconclusive; SARS PLpro yeast: inactive; HCMV inh: -101; HCV inhibitor: inconclusive; Lassa entry inh: inactive

How did O=C(N[C@@H](Cc1ccccc1)C(=O)OCc1ccccc1)c1nc[nH]c1C(=O)N1CCNCC1 do in these assays?
FMDV inh: inactive; SARS PLpro yeast: inactive; HCMV inh: -83.5; HCV inhibitor: inactive

How did Cc1[nH]c2ccc(-c3nnc(SCC(=O)c4ccccc4F)o3)cc2c1C do in these assays?
Marburg entry inh: inconclusive; FMDV inh: inactive; SARS PLpro yeast: inactive; HCMV inh: inactive; HCV inhibitor: inconclusive; Lassa entry inh: 8.91µM

What do the screens show for `CCCCn1c(=N)c(S(=O)(=O)c2ccc(Cl)cc2)cc2c(=O)n3cccc(C)c3nc21`?
Marburg entry inh: inactive; FMDV inh: inconclusive; HCMV inh: inactive; Lassa entry inh: inactive

What do the screens show for `CC(=O)O[C@H]1CC2(C)[C@@H](C[C@@H](O)[C@H]3[C@@]4(C)CC[C@@H](O)[C@@H](C)[C@@H]4CC[C@@]32C)C1=C(CCC=C(C)C)C(=O)O` (some centres undefined)?
Marburg entry inh: inconclusive; Lassa entry inh: inactive

Results for CCCCCC(=O)N1C[C@@H](n2cc(C3CC3)nn2)[C@H](O)C[C@H]1c1ccccc1 ?
Lassa entry inh: inactive

How did CCOCCc1nn2c(=O)cc(COC(=O)C(CC)c3ccccc3)nc2s1 (centres undefined) do in these assays?
FMDV inh: inactive; HCMV inh: inactive; Lassa entry inh: inactive

How did Cc1ccc(CN2CCc3nc(N4CCN(C)CC4)ncc3C2)s1 do in these assays?
FMDV inh: inactive; HCMV inh: inactive; Lassa entry inh: inactive

How did COc1ccc2c(c1)C(=O)[C@H](OC(=O)N[C@H]1CCCc3ccccc31)[C@@H](c1ccc(OC)c(Br)c1)O2 do in these assays?
Marburg entry inh: inactive

How did CCOc1ccccc1-n1c(O)c(C=Nc2ccc(N(CC)CC)cc2)c(=O)[nH]c1=O do in these assays?
Marburg entry inh: inactive; FMDV inh: inactive; SARS PLpro yeast: inactive; HCMV inh: -87; HCV inhibitor: inactive; Lassa entry inh: inconclusive

What do the screens show for `CN(CCCNC(=O)c1cccn2c(=O)c3ccccc3nc12)Cc1ccccc1`?
Marburg entry inh: inconclusive; FMDV inh: inconclusive; SARS PLpro yeast: inactive; HCMV inh: inactive; HCV inhibitor: 11.2µM; Lassa entry inh: inactive

How did O=[N+]([O-])c1cc(-c2nnc(Nc3ccc(O)cc3)c3ccccc23)ccc1N1CCOCC1 do in these assays?
Marburg entry inh: inconclusive; FMDV inh: 20µM; SARS PLpro yeast: inactive; HCMV inh: -69.2; HCV inhibitor: inconclusive; Lassa entry inh: inconclusive

How did CCOc1ccccc1C(=O)Nc1cc(-c2nc3cccnc3s2)ccc1C do in these assays?
FMDV inh: inactive; HCMV inh: inactive; Lassa entry inh: inactive

How did Cc1ccc(-c2nc(SCC(=O)N3CCc4ccccc43)c3c(=O)n(C)c(=O)n(C)c3n2)cc1 do in these assays?
FMDV inh: inactive; HCMV inh: inactive; Lassa entry inh: inactive

How did O=C(CN1C(=O)c2ccccc2S1(=O)=O)c1ccccc1F do in these assays?
Marburg entry inh: inconclusive; FMDV inh: inconclusive; SARS PLpro yeast: inactive; HCMV inh: inconclusive; HCV inhibitor: inactive; Lassa entry inh: inconclusive

How did CCCCCCN1CCN(c2ccccc2Cl)CC1 do in these assays?
FMDV inh: inactive; SARS PLpro yeast: inactive; HCMV inh: inactive; HCV inhibitor: inactive

Results for COc1ccc([C@H]2C(C#N)=C(SC)NC3=C2C(=O)CC(C)(C)C3)cc1 ?
Marburg entry inh: inactive

Results for Cc1cccc(Oc2nc(-c3ccccn3)nc3ccccc23)c1 ?
Marburg entry inh: inconclusive; FMDV inh: inactive; SARS PLpro yeast: inactive; HCMV inh: -72.3; HCV inhibitor: inconclusive; Lassa entry inh: inactive

Results for CCCn1c2c(c(O)c(C(=O)Nc3ccccc3)c1=O)CCCC2 ?
Marburg entry inh: inactive; FMDV inh: inactive; SARS PLpro yeast: inactive; HCMV inh: inactive; HCV inhibitor: 10µM; Lassa entry inh: inactive
